Bioassay records from PubChem.
Shown are actives, neighbours in structure and some others; about 3.5% of the full set was active somewhere.
MITF inh: blocks human microphthalmia-associated transcription factor; AlphaScreen MITF homodimerization, bead proximity signal; 650,000 compounds, 0.91% hits; O75030; inhibition, % at 2.6 µM; in the data active = inhibition above about 50%
FBW7 activator: human FBW7 E3 ligase activation, primary screen. AlphaScreen FBW7–phospho-cyclin E peptide binding, activator screen. Q969H0. 650,000 compounds, 0.13% hits. normalized activity (activation), % at 26.1 µM; in the data active = normalized activity above about 1.9%;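 also: purified mutant Fbw7 with reduced substrate affinity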
Target sequence (Q969H0 whole entry, looked up): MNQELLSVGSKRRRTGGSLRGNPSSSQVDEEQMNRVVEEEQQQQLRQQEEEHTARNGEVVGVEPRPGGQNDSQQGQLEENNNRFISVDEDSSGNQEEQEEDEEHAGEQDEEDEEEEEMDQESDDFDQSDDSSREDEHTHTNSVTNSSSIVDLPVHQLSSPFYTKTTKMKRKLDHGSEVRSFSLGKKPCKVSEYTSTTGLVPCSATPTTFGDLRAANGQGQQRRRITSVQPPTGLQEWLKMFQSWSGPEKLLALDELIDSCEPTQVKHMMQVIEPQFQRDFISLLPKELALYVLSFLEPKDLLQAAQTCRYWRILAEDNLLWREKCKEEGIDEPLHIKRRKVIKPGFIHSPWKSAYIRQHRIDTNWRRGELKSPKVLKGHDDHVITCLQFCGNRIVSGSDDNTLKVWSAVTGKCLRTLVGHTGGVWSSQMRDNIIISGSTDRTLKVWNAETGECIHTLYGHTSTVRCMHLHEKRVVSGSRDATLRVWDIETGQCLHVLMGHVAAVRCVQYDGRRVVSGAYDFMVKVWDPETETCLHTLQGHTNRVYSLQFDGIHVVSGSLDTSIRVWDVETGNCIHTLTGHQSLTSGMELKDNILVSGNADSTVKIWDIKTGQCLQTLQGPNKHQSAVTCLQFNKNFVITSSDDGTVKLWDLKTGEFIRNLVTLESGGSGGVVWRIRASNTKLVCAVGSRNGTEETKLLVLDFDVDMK
GPR151 activ: activates the human receptor GPR151; PathHunter beta-arrestin GPR151 cells, luminescence; Q8TDV0; activation, % at 11.2 µM; 650,000 compounds, 1% hits; AID 1508602; in the data active = activation above about 4.9%
TEAD-YAP inh: TEAD-YAP interaction inhibition. HEK-TIYL cells, TEAD-Gal4/YAP UAS-luciferase luminescence. inhibition, % at 9.12 µM. 640,000 compounds, 1.4% hits; in the data active = inhibition above about 32%
GPR151 confirm: confirmation of human GPR151 activators; shares compounds with GPR151 activ; GPR151 PathHunter beta-arrestin cells, luminescence, 90 min; % of EA-reagent control over plate median; activation, % at 11.2 µM; 6,700 tested, under 10 active;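 active = mean percent activation across replicates above the confirmation screen cutoff of 4.91%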
GPR119 ag: counter-screen for GPR151 activators: effect on human GPR119; 6,700 compounds, 0.3% hits; activation, % at 11.2 µM; shares compounds with GPR151 activ; AID 1508611; GPR119 PathHunter beta-arrestin cells, luminescence, 90 min; 0 = compound-well median, 100 = enzyme-acceptor control;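 active = mean percent activation in the counterscreen above 29.09%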;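 also: counterscreen on off-target GPR119 to flag nonselective hits from the GPR151 activator screen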
A number is an active result; – = inactive; · = no result given.

SMILES | MITF inh | FBW7 activator | GPR151 activ | TEAD-YAP inh | GPR151 confirm | GPR119 ag
COc1cc(Nc2nc(Nc3ccncc3)nc3c2ncn3C2CCCCC2)cc(OC)c1OC | – | – | 6.1 | – | – | –
COc1cc(Br)cc(C=Nc2ccc3[nH]ncc3c2)c1O | – | – | – | – | · | ·
N#Cc1ccccc1NC(=O)C1CC1c1ccccc1 (stereo not drawn) | – | – | – | – | · | ·
COc1ccc(OC)c(-n2c(CNC(=O)c3cccs3)nnc2SCC(=O)Nc2nccs2)c1 | – | – | – | – | · | ·
c1ccc2oc(NC3=NCN(C4CCCCC4)CN3)nc2c1 | – | – | 9.9 | – | – | –
O=C(Nc1nc(-c2ccccn2)cs1)c1ccccc1[N+](=O)[O-] | – | – | 5.4 | 54 | – | –
O=C(NCCc1ccc(O)cc1)c1cnc(N2CCCC2CO)s1 (stereo not drawn) | – | – | – | – | · | ·
COc1cc(OC)c(S(=O)(=O)N2CCCc3ccccc32)cc1NC(C)=O | – | – | 6.1 | – | – | –
CCC(=O)Nc1nnc(-c2cccc(OC)c2)o1 | – | – | – | – | · | ·
CCCNC(=O)c1cc(NCC)nc2ccccc12 | – | – | 5.2 | – | – | –
O=C(Nc1ccccc1)c1ccccc1Nc1ccnc(Nc2ccc(N3CCOCC3)cc2)c1 | – | – | – | – | · | ·
O=C(NCc1ccco1)c1ccccc1NC(=O)C1CC(=O)N(c2ccc(Cl)cc2)C1 (stereo not drawn) | – | – | 6.8 | – | – | –
COc1ccc2c(c1)CCC(C)N2S(=O)(=O)c1ccc(C2CNC(=O)C2)cc1 (stereo not drawn) | – | – | 8.3 | – | – | –
COCCNC(=O)CCc1nnc2n(Cc3ccc(F)cc3)c(=O)c3ccccc3n12 | – | – | – | – | · | ·
COc1ccc([N+](=O)[O-])cc1/C=C1\C(=O)N(c2ccccc2)N=C1C | – | – | 8.1 | – | – | –
O=c1[nH]c(O)c(C=Nc2ccc(F)c(F)c2)c(=O)[nH]1 | – | – | 13 | – | – | –
CC1=C(C(=O)NC(C)C)C2(CCCCC2)OC1=O | – | – | 7.3 | – | – | –
CCOC(=O)N1CCN(c2cc(N3CCCC3)c(F)cc2[N+](=O)[O-])CC1 | – | – | – | – | · | ·
CC(C)(C)C(=O)NC(=O)Nc1ncc(S(C)(=O)=O)c(-c2ccc(C(F)(F)F)cc2)n1 | – | – | 8.0 | – | – | –
O=C(Nc1nc(-c2cccs2)cs1)c1ccc(Br)cc1 | – | – | – | – | · | ·
c1ccc(CNc2ncnc3c2cnn3-c2ccccc2)cc1 | – | – | – | – | · | ·
NC(CC(=O)O)c1ccc(F)cc1 (stereo not drawn) | – | – | – | – | · | ·
Cc1ccc(NC(=O)CN2C(=O)c3cccc4cccc2c34)c(C)c1 | – | – | – | – | · | ·
COc1ccc(CN2CCN(C(=O)c3cc(OC)c(OC)c(OC)c3)CC2)c(OC)c1 | – | – | – | – | · | ·
COc1ccc(C2=NN(C(C)=O)C(c3cc4cccc(C)c4nc3Cl)C2)cc1OC (stereo not drawn) | – | – | – | – | · | ·
SMILES | MITF inh | FBW7 activator | GPR151 activ | TEAD-YAP inh | GPR151 confirm | GPR119 ag
O=C(NCc1cccs1)c1ccc(CNS(=O)(=O)c2ccc(F)cc2)cc1 | – | – | – | – | · | ·
COCCN(C(=O)CC1C(=O)NCCN1Cc1cccc(Oc2ccccc2)c1)C(C)C (stereo not drawn) | – | – | – | – | · | ·
O=C(Cn1cc(NC(=O)COc2ccccc2)cn1)NCc1ccco1 | – | – | – | – | · | ·
COc1ccc(NC(=O)C(=O)NCc2ccncc2)cc1 | – | – | 5.1 | – | – | –
CCOc1cc(C#N)ccc1OCc1ccccc1F | – | – | – | – | · | ·
CCOC(=O)c1sc(NC(=O)CSc2nnc(CNC(=O)c3ccco3)n2-c2ccccc2OC)c(C(=O)OCC)c1C | – | – | 8.7 | – | – | –
Cc1nccn1CC(O)COc1cccc2ccccc12 (stereo not drawn) | – | – | – | – | · | ·
OC(CNC1CCCC1)COc1ccc2c(c1)CCC2 (stereo not drawn) | – | – | 12.0 | – | – | –
O=C(Nc1nn[nH]n1)C1(c2ccc([N+](=O)[O-])cc2)CCCC1 | – | – | – | – | · | ·
Nc1c2c(nc3c1CCC3)CCCC2 | – | – | 5.0 | – | – | –
